# Rows were chosen to be rich in hits. Some 8.1% of all compounds tested hit in one or more screens of this group.
# KB-V1 MDR tox – qHTS assay for MDR1-selective chemotherapeutics: Primary screen using the drug-selected MDR subline cells KB-V1 | AID 1347076, 2019 | Potency, µM (top dose mostly 46.1 µM), actives largely listed as cytotoxic | KB-V1 MDR cells viability, CellTiter-Glo, 72 h | actives 3.4% (n = 400,000); note: nearly all actives have a fitted effect of over 60% in size
#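 Compound-treated KB-V1 multidrug-resistant cells, 72 h, 37 degrees C; viability by CellTiter-Glo. Fitted qHTS curves give the values.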
# KB-3-1 cytotox – qHTS assay for MDR1-selective chemotherapeutics: Primary screen using the parental adenocarcinoma cell KB-3-1. KB-3-1 viability, CellTiter-Glo ATP luminescence, 72 h. Potency, µM (series often up to 46.1 µM), actives largely listed as cytotoxic. actives 1.4% (n = 400,000). AID 1347075, 2019; note: nearly all actives have a fitted effect of over 60% in size
#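 Cytotoxicity measured as CellTiter-Glo luminescence after 72 h at 37 C. Compound titrations were pinned onto drug-naive KB-3-1 parental adenocarcinoma cells grown in DMEM with 10% FBS, and normalized data fitted to concentration-response curves.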
# ELG1 repair inh – qHTS screen for small molecules that inhibit ELG1-dependent DNA repair in human embryonic kidney (HEK293T) cells expressing luciferase-tagged ELG1; Potency, µM (doses to about 46.1 µM), hits mostly inhibitors; actives 2.3% (n = 330,000); HEK293T ELG1-luciferase reporter, luminescence, 16 h; DNA damage induced by 5-fluorouridine; note: nearly all actives have a fitted effect of over 55% in size
#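 Quantitative HTS, concentration-response format. 2,000 cells/well co-treated with 5-fluorouridine and compound, 16 hr in 5% CO2 at 37 °C; ONE-Glo luminescence read after 30 min.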
# MCF10A rerep – A quantitative high throughput screen for small molecules that induce DNA re-replication in MCF 10a normal breast cells; actives 2.9% (n = 350,000); MCF 10A DNA re-replication, Hoechst nuclear intensity, 48 h; AID 624296, 2012; Potency, µM (series often up to 46.1 µM), actives largely listed as activators; note: nearly all actives have a fitted effect of over 50% in size
# SW480 rerep – A quantitative high throughput screen for small molecules that induce DNA re-replication in SW480 colon adenocarcinoma cells; SW480 DNA re-replication, Hoechst DNA content imaging, 48 h; actives 1.8% (n = 340,000); Potency, µM (top dose mostly 46.1 µM), actives largely listed as activators; note: nearly all actives have a fitted effect of over 55% in size
#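 Quantitative HTS format with DMSO vehicle controls; 48 hr drug incubation at 37 C, then 40 min Hoechst staining and scanning imager measurement at 405 nm excitation.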
# Hits are given with their value; n = inactive; u = inconclusive; x = no result shown. Calls come from the whole dose curve; as a rule, active = well fitted curve in the direction sought with a large enough effect; inconclusive = small, poorly fitted or top-dose-only effect, or another doubt; inactive = no such curve, though single readings can be large; an effect the other way counts as inactive or inconclusive.
SMILES,KB-V1 MDR tox,KB-3-1 cytotox,ELG1 repair inh,MCF10A rerep,SW480 rerep
Cc1ccc(S(=O)(=O)N2[C@@H](Cc3ccccc3)CO[C@H]2CC(=O)c2cccc3ccccc23)cc1,u,n,x,x,x
O=C(O)CCn1c2c(c3ccccc31)CCCC2,n,n,n,n,n
CCn1c(C(=O)N2CCC(C(=O)N3CCN(c4ccccn4)CC3)CC2)cc2sccc21,n,n,13µM,n,n
CN(C)Cc1ccc(-c2nc3cccc4c3n2CCNC4=O)cc1,n,18µM,x,u,u
C=CCn1c(SCC(=O)Nc2cc(C)c(Cl)cc2OC)nnc1-c1ccco1,2.31µM,n,u,n,n
CN(C)C(CN1C(=O)C2CC=CCC2C1=O)c1cn(C)c2ccccc12 (stereo not given),n,n,n,n,4.1µM
CCn1c(CN2CCCCC2)nc2cc(NC(=O)c3ccc([N+](=O)[O-])cc3)ccc21,6.51µM,n,x,x,x
O=C(OCC(=O)N1CCCC1)c1c(Cl)cccc1Cl,n,n,u,n,n
Cc1cccc(NC(=O)c2ccc(S(=O)(=O)NCc3cccnc3)cc2)c1,21µM,u,15µM,n,n
Cc1ccc(S(=O)(=O)N2C[C@H]3n4c(=O)ccc(=O)n4C[C@H](OC(=O)NCC4CCCCC4)[C@@]3(O)C2)cc1,n,u,x,x,x
CN(C)c1ccc(-c2ccnc3c2CC(C)(C(=O)NCc2ccco2)O3)cc1 (stereo not given),n,u,x,x,x
O=C1C2C3C=CC(C3=C(c3ccccc3)c3ccccc3)C2C(=O)N1CCO (stereo not given),21µM,n,n,n,n
CCCCNC(=S)NCc1ccc2[nH]c3c(c2c1)CCCC3,21µM,n,u,n,n
CCOCCCn1c(=NC(C)=O)c(C#N)cc2c(=O)n3ccccc3nc21,n,n,n,2.6µM,7.3µM
COc1cccc(CC(=O)Nc2cc(S(=O)(=O)N3CCOCC3)ccc2OC)c1,n,n,n,n,n
O=C(c1cc(-c2cccc3ccccc23)nc2ccccc12)N1CCN(CCO)CC1,n,n,4.6µM,u,n
CCc1ccc2occ(CC(=O)Nc3nnc(C)s3)c2c1,n,n,x,x,x
CCc1nnc(NC(=O)CSc2nc(C)cc(C)c2C#N)s1,n,n,u,u,n
CC(C)(C)c1cc(C(=O)Nc2ccccc2)ccn1,20.6µM,n,n,n,n
CCCCCc1ccc(OCCCC[n+]2ccc(C)cc2)c(CCCCC)c1,n,5.8µM,15µM,n,n
CCC1CC(C(=O)Nc2ccccc2)C(=O)O1 (stereo not given),u,n,x,n,n
CCn1cc(C(=O)N[C@@H](C)C(=O)NCCCn2ccnc2)c(=O)c2cc3c(cc21)OCO3,u,n,n,n,u
Cc1cc(N2CCN(C(=O)c3ccoc3)CC2)n2nc(-c3ccccc3)cc2n1,n,n,x,x,x
CCOc1cc(/C=N/NC(=O)c2ccccc2-n2cccc2)ccc1O,n,u,u,u,u
CSCCC(NC(=O)c1ccccc1Cl)C(=O)NCC(c1ccc(F)cc1)N1CCOCC1 (stereo not given),n,n,x,n,n
SMILES,KB-V1 MDR tox,KB-3-1 cytotox,ELG1 repair inh,MCF10A rerep,SW480 rerep
Cc1nn(-c2ccccn2)c2c1C(c1ccccc1Cl)C1=C(N2)c2ccccc2C1=O (stereo not given),n,u,20.6µM,u,n
COc1cc(NC(=O)CSc2c3c(nc4ccccc24)CCC3)cc(OC)c1OC,15µM,n,u,n,n
O=C(Nc1nnc(C2CC2)o1)c1ccc(S(=O)(=O)N2CCCCC2)cc1,n,u,n,n,n
Cc1cc(OCC(=O)Nc2cc(S(=O)(=O)N3CCOCC3)ccc2N2CCCC2)ccc1C(C)C,7.31µM,n,n,n,n
COc1ccc(CCN2C(=O)c3oc4cc(C)cc(C)c4c(=O)c3C2c2ccc(F)cc2)cc1OC (stereo not given),n,n,x,x,x
CSc1ccc(C(=O)Nc2cc(S(=O)(=O)N3CCOCC3)ccc2N2CCOCC2)cc1[N+](=O)[O-],u,u,x,n,n
CC1(C(=O)NS(=O)(=O)C2CC2)CCN(C(=O)COc2ccc(Cl)cc2Cl)C1 (stereo not given),n,n,x,x,x
CN(Cc1ccc(F)cc1)C(=O)c1cc(COc2ccc(-n3cncn3)cc2)on1,u,n,n,n,n
COc1cccc(/C=N/Nc2ncnc3scc(-c4ccccc4)c23)c1O,u,u,7.31µM,13µM,u
CCOC(=O)C1=C(C)NC2=C(C1c1ccc([N+](=O)[O-])cc1)S(=O)(=O)c1ccccc12 (stereo not given),u,u,10µM,n,n
COc1ccc(C)cc1NC(=O)c1cc(C2CC2)nc2c1c(C)nn2C1CCS(=O)(=O)C1 (stereo not given),4.61µM,n,x,n,n
Cc1ccc(CN2CCN(/N=C/c3sccc3C)CC2)c(C)c1,14.6µM,n,n,n,n
CCOC(=O)c1cnc2c(OC)cccc2c1Nc1ccc2c(c1)OCCO2,13µM,u,u,u,u
COc1ccccc1NC(=O)c1c(N=Cc2c(O)ccc3ccccc23)cnn1C,u,21µM,u,u,u
CC(=O)NC(Cc1cccc(C)c1)C(=O)NC1CCN(c2ncccc2[N+](=O)[O-])CC1 (stereo not given),15µM,n,n,n,n
CCCCCCCCNC(=O)c1ccc(C)cc1,x,x,n,x,x
CNC(C)C(=O)NC(C(=O)N1CCCC1C(=O)Nc1ccc2ncccc2c1)C(C)C (stereo not given),n,n,u,n,n
COc1ccc(F)c(CN2CCCC(CO)(Cc3cccc(Cl)c3)C2)c1 (stereo not given),n,n,n,n,n
Cc1ccccc1-n1nnnc1SCC(N)=O,n,n,n,n,n
CC(C)(C)c1ccc(C(=O)NNc2ccc(F)cc2F)cc1,n,n,u,n,n
CC(=O)[C@]1(O)CCC2C3C=C(Cl)C4=CC(=O)C5CC5[C@@]4(C)C3CC[C@]21C (stereo not given in full),x,x,x,n,n
CNC(=O)c1cc2c(=O)n3cccc(C)c3nc2n(C(C)C)c1=N,n,n,n,3.66µM,u
CC1(c2nnc(-c3ccc(F)cc3)o2)CC(c2ccc([N+](=O)[O-])cc2)=NO1 (stereo not given),n,n,n,n,u
O=C(O)c1ccc(Nc2nc(-c3cc4ccccc4oc3=O)cs2)cc1O,n,n,u,13µM,u
COC1CC(N)C2OC(c3ccccc3)OCC2O1 (stereo not given),n,n,x,x,x
CCN(CC)CCNC(=S)Nc1ccc2nc(N3CCN(C)CC3)cc(C)c2c1,n,n,n,u,u
CC(C)Cn1c(SCC(=O)N2CCCc3ccccc32)nc2ccccc2c1=O,u,n,u,21µM,u
COc1ccc(C(=O)/C=C/c2ccc(OCc3ccccc3)cc2)cc1CSCC(=O)O,n,n,n,23.1µM,u

# Assay outcomes from PubChem.
